# Reference: ChEMBL document CHEMBL3988442, “University of Dundee, Small-Polar-MMV Screening Library” (2021)
# For part of these data: Measured potencies and affinities stand elsewhere.
# Assays:
# Design in all cases: scale not given: direction of the effect not stated beside the values
# [1] = molecular target: Protein translocase subunit SecA (Escherichia coli (strain K12)) (UniProt P10408); test: Assay to Identify E. coli SecA ATPase Inhibitors; type: functional; settings: 30 µM
# [2] = molecular target: T1, Ubiquitin-activating enzyme e1, putative (Leishmania donovani (strain BPK282A1)) (UniProt E9BSI1); test: Leishmania donovani Ubiquitin Activating Enzyme (LdE1); type: functional; settings: 30 µM
# T1 sequence (whole entry): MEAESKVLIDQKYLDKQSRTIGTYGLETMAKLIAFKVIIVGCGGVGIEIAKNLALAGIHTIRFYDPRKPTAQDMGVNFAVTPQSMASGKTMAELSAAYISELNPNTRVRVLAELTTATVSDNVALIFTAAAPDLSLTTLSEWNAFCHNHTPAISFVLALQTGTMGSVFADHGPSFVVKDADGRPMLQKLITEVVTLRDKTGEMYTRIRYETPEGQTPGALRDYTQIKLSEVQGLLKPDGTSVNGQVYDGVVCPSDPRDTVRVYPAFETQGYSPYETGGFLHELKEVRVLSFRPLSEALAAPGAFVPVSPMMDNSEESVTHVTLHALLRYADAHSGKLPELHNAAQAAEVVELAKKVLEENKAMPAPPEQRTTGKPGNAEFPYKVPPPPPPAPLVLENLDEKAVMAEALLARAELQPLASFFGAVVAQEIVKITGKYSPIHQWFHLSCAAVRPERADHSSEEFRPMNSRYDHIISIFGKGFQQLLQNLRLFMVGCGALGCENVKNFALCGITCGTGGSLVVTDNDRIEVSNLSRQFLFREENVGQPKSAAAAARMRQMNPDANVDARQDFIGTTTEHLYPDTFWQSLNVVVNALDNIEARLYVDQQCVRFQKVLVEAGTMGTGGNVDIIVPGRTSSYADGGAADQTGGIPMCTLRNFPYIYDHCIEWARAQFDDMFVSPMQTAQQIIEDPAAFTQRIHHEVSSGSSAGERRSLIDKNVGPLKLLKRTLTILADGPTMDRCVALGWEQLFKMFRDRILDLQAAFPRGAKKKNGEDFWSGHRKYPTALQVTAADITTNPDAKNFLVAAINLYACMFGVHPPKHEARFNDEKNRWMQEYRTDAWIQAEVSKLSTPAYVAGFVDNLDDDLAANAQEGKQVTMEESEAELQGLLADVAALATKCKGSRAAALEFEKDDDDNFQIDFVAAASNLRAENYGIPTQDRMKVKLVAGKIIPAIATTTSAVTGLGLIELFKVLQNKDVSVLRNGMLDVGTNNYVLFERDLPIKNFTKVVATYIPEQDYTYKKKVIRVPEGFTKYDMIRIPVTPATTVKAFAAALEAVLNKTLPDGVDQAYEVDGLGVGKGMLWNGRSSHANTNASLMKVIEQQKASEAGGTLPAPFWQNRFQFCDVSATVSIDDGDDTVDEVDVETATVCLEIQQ
# [3] = molecular target: Sialic acid-binding Ig-like lectin 9 (Homo sapiens) (UniProt Q9Y336); test: Hs-Siglec9 ALPHAscreen SOP 20170721; settings: 10 µM
# Trypanosoma cruzi = test: Trypanosoma cruzi phosphomannomutase and mannose-1-phosphate guanylyltransferase assay; type: functional; settings: 10 µM
# [4] = molecular target: T2, Arginase-2, mitochondrial (Homo sapiens) (UniProt P78540); test: in vitro enzyme assay to detect the production of urea directly proportional to the activity of Arginase II; type: functional; settings: 33.3 µM; note: in the data most compounds retested in dose-response had high values
# T2 sequence (whole entry): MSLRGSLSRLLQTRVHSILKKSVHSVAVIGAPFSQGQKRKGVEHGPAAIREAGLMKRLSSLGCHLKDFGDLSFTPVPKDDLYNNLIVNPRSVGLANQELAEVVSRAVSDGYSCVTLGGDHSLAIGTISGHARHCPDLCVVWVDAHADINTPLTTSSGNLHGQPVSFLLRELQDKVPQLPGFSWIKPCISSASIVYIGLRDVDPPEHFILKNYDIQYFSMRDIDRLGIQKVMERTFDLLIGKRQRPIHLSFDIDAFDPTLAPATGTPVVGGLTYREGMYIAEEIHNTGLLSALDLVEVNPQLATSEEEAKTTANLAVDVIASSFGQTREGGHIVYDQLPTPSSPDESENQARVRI
# [5] = molecular target: T3, Proteasome subunit beta (Trypanosoma cruzi) (UniProt O96673); test: Trypanosoma cruzi proteasome chymotrypsin-like activity (TcProtChymo) assay.; note: in the data most compounds retested in dose-response had high values; type: functional; settings: 9.37 µM
# T3 sequence (whole entry): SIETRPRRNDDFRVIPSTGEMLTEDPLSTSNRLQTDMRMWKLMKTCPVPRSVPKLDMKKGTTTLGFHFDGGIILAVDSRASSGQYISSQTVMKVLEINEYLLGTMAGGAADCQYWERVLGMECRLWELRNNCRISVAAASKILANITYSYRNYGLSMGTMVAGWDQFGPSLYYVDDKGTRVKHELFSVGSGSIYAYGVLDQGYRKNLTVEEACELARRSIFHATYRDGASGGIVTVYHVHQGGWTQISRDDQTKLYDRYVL
# Homo sapiens = organism: Homo sapiens; test: To identify inhibition of the IFN signalling (Jak-Stat) pathway via expression of an eGFP reporter gene under the control of an IFN-stimulated response element (ISRE) containing MxA promoter.; type: functional; settings: 30 µM
# [6] = molecular target: T4, Tyrosyl-tRNA synthetase, putative (Trypanosoma cruzi (strain CL Brener)) (UniProt Q4DSP6); test: Trypanosoma cruzi tyrosyl tRNA synthetase (TcYRS) _High Tyrosine SOP; type: functional; settings: 30 µM; note: in the data most compounds retested in dose-response had high values
# T4 sequence (whole entry): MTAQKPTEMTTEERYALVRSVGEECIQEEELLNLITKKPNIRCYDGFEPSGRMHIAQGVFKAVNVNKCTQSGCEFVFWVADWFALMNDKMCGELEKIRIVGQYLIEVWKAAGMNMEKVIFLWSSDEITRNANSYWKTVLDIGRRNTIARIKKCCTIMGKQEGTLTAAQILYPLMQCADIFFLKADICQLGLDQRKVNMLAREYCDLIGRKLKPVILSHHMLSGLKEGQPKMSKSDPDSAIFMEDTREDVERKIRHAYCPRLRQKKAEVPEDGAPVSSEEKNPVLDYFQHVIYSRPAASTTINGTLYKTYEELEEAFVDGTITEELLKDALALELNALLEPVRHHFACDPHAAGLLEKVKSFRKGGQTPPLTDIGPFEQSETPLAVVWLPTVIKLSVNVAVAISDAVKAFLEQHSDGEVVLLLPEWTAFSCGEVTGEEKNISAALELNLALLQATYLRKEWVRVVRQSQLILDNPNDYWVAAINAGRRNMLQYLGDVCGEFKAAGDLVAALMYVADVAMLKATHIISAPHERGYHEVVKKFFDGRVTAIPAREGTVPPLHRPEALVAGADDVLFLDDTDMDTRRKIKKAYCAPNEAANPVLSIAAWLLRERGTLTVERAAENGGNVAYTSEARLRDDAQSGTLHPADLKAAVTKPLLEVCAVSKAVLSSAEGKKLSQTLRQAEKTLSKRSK
# [7] = molecular target: T4, Tyrosyl-tRNA synthetase, putative (Trypanosoma cruzi (strain CL Brener)); test: Trypanosoma cruzi tyrosyl tRNA synthetase (TcYRS) SOP; type: functional; settings: 30 µM
# [8] = molecular target: Chromo domain-containing protein 1 (Saccharomyces cerevisiae (strain ATCC 204508 / S288c) (Baker's yeast)) (UniProt P32657); test: ScCHD-1 Enzyme Inhibition Assay; type: functional; settings: 30 µM; note: in the data most compounds retested in dose-response had high values
# Chain of Chromo domain-containing protein 1 (Saccharomyces cerevisiae (strain ATCC 204508 / S288c) (Baker's yeast)) (P32657 whole entry, the tested form may be a part): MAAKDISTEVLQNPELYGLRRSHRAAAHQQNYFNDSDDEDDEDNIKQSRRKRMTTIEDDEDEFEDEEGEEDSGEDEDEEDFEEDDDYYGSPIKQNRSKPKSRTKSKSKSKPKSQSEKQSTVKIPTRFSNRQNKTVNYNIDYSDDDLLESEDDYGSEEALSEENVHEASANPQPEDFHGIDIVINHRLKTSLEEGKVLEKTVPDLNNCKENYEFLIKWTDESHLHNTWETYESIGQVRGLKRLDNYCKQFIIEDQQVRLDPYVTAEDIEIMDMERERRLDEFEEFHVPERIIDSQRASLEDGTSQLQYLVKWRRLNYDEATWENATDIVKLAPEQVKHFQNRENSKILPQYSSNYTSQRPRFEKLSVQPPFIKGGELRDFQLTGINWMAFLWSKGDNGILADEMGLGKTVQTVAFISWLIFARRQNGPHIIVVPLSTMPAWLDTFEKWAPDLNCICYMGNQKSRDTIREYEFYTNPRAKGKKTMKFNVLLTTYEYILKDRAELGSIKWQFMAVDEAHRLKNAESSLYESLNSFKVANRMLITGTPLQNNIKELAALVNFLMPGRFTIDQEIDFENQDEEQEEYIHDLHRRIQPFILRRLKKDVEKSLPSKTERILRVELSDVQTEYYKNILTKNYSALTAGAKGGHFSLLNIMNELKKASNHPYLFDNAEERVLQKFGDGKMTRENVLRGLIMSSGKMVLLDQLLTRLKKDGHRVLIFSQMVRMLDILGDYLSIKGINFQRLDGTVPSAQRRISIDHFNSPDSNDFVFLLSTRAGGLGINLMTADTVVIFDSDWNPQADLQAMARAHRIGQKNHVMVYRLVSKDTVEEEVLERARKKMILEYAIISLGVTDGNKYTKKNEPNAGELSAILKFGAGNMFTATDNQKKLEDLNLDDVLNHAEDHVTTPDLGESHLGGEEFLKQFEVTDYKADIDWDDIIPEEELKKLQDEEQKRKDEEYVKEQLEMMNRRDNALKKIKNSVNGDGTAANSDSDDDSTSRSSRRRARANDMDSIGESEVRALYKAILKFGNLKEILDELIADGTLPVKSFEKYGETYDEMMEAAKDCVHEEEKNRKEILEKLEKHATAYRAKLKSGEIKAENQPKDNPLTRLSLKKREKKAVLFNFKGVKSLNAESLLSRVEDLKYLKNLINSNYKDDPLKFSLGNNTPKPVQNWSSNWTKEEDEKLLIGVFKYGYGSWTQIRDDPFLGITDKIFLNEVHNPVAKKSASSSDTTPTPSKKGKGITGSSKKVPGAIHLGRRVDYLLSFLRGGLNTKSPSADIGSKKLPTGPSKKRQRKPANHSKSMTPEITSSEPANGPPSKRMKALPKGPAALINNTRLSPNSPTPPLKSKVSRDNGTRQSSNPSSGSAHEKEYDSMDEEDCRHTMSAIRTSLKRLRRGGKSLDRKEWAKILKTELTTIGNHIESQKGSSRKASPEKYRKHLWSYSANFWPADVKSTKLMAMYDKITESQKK
# Chain of Protein translocase subunit SecA (Escherichia coli (strain K12)) (P10408 whole entry): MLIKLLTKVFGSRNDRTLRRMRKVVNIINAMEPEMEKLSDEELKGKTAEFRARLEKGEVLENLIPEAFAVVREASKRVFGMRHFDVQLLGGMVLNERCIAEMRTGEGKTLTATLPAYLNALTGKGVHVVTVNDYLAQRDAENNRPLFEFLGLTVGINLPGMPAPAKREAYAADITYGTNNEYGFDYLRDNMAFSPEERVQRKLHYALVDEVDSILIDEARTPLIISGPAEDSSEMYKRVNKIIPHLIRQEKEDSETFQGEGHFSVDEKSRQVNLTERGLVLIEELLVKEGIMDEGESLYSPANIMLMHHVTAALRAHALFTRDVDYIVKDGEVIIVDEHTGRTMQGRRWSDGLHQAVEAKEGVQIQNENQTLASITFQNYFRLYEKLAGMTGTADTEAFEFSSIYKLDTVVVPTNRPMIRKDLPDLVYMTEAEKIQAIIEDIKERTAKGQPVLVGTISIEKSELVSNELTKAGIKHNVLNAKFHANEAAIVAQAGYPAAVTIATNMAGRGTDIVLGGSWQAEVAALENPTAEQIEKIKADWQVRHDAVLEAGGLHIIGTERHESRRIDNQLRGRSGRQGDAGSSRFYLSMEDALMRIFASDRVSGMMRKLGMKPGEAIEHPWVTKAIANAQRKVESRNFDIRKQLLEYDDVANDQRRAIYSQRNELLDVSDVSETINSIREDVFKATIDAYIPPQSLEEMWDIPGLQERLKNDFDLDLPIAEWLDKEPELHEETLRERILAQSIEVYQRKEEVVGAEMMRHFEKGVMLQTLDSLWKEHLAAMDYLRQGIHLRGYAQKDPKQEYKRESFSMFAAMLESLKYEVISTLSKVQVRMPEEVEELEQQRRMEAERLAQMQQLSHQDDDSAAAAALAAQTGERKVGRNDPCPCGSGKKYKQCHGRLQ
# Chain of Sialic acid-binding Ig-like lectin 9 (Homo sapiens) (Q9Y336 whole entry): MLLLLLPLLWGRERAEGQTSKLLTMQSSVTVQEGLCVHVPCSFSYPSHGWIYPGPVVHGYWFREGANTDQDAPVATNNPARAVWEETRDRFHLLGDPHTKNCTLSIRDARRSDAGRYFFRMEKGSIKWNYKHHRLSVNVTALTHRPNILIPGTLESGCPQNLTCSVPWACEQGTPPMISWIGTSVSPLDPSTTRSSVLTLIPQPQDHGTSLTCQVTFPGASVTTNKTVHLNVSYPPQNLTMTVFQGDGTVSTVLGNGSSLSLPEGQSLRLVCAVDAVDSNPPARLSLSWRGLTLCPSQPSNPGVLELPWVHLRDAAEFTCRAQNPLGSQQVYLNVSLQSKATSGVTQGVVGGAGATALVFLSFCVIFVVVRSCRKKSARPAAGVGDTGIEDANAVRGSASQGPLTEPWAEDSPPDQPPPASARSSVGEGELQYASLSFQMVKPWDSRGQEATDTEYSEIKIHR
SMILES,Percent Effect [1] [%],Percent Effect [2] [%],Percent Effect [3] [%],Percent Effect (Trypanosoma cruzi) [%],Percent Effect [4] [%],Percent Effect [5] [%],Percent Effect (Homo sapiens) [%],Percent Effect [6] [%],Percent Effect [7] [%],Percent Effect [8] [%]
CCCC(C)C(=O)N1CCC(n2cccc2C(=O)OC)CC1 (stereo not given),-6.33,10.4,13.2,-1.12,1.43,2.46,31,2.94,9.41,6.48
Fc1ccc(CN2CCC(c3n[nH]c4ncccc34)CC2)cc1F,-7.07,4,-2.28,-6.11,-0.885,3.94,16.9,-4.23,-5,-26.5
COc1ccc(F)cc1C(=O)N(C)Cc1cc(C)on1,-0.183,15.4,-5.44,-1.22,-0.41,14.1,21.1,2.39,13.2,-1.49
CC(C)(C)c1n[nH]c(C2CN(C(=O)c3ccsc3)CCO2)n1 (stereo not given),-1.88,7.69,5.72,0.657,0.82,3.33,-15.3,2.39,13.2,2.07
Cc1cnn(CC2CCCN2CC(=O)Nc2cc(C(C)(C)C)no2)c1 (stereo not given),-3.74,13,2.37,3.73,-0.615,6.84,2.79,7.84,28.2,-8.5
CCc1[nH]ncc1C(=O)N1CCCC(n2ccnc2C(C)C)C1 (stereo not given),-3.48,13.3,5.91,0,0.887,0.763,25.5,3.68,10.3,-5.4
CC(C)(C)c1nnc(CN2CCCC(Cn3cncn3)C2)o1 (stereo not given),-2.1,-2.56,0.0313,4.41,0.41,-1.79,8,2.39,1.21,-1.8
Cc1cc(OCC(=O)N2CCCC(c3noc(C)n3)C2)no1 (stereo not given),2.24,13.3,-8.66,-4.62,4.88,19.8,17.5,-0.526,2.56,-9.02
CNC(=O)c1ccc(CN(C(=O)c2scnc2C)C2CC2)cc1,-5.91,-7.69,-10.3,-0.845,-2.87,3.67,17.5,-3.35,-6.02,-4.57
CCc1nc(C2CCCN2C(=O)c2nc(C)n3ccccc23)no1 (stereo not given),-0.63,2.67,-0.749,-5.02,4.43,3.65,15,4.74,5.13,-15.8
Cc1ccc(Cl)cc1N1CCC(CNC(=O)CC(F)(F)F)C1 (stereo not given),-3.87,-2.56,-7.65,-2.54,1.23,7.25,38.9,-0.478,-3.61,0.808
c1cnnc(N2CCCC2CNCc2nc(C3CC3)no2)c1 (stereo not given),-0.891,-7.69,1.93,12.1,1.64,1.11,-18.5,6.22,6.02,8.01
CN(C)C(=O)CCC(=O)NCc1cccnc1-n1cnc2ccccc21,-4.75,-2.7,-1.92,-1.46,-9.44,-1.03,-10.5,1.6,-2.44,0.948
CC(C)N1CCCC2(CCN(C(=O)CCCn3cncn3)C2)C1=O (stereo not given),-5.4,5.41,6.04,7.27,-1.75,15.1,19.6,7.98,12.2,-6.32
Cc1nn(C)c(N(C)C)c1CNC(C)c1cccc(OC(C)C)c1 (stereo not given),2.06,5.2,13.8,-0.746,-7.58,4.91,15.4,3.92,18.8,-11.9
CN(CC1CCCCC1)C(=O)c1ccc(-n2ncc(C#N)c2N)cc1,-0.675,2.6,-3.53,-9.33,-9.22,7.37,48.7,4.9,16.5,-3.77
COC1CCCN(Cc2nc(Cc3ccccc3F)no2)C1 (stereo not given),-7.36,-5.41,1.17,2.04,1.75,1.71,3.24,5.85,14.6,0.44
CC(C)C(NC(=O)N1CCN(c2ccc(Cl)cc2)CC1)C(=O)NC1CC1 (stereo not given),-5.57,5.41,7.5,2.23,-3.15,16.4,21.7,4.79,19.5,-1.96
CC(C)N(Cc1cccc(F)c1)Cc1nc2c(cnn2C)c(=O)[nH]1,-1.46,7.69,6.74,0.469,3.28,1.79,5.6,3.35,13.2,-4.1
Cn1cccc1-c1cc(C(=O)N2CCCC2c2cccnc2)[nH]n1 (stereo not given),-6.61,18.9,15.5,5.72,5.94,16.6,5.26,4.79,17.1,-2.92
CC(C)(C)C(O)CN1CCN(C(=O)c2cccc3[nH]ncc23)CC1 (stereo not given),-8.1,20.5,-18.1,4.41,-0.41,20.4,1.83,3.35,22.9,22.1
Cc1cc2c(cc1C(=O)N1CC[C@H](CO)[C@@H](O)C1)OCCO2,-9.1,2.7,2.86,4.37,1.05,8.22,-0.0662,4.79,12.2,-4.74
OC(COCc1ccccc1F)CN1CCc2c(ncn2C2CC2)C1 (stereo not given),-3.46,-5.33,7.5,-4.02,2.66,8.06,10.4,2.63,0,-6.26
Cc1cc(C(=O)NCC(C)N2CCc3ccccc32)no1 (stereo not given),0.558,2.6,10.1,2.8,-4.3,0.175,23.3,7.84,11.8,-1.74
